Test results reported in the supplement of paper PMC9844399.

Tested on: HeLa
Assay: nuclear count per well, robust Z-score vs DMSO; higher = more cells (less toxicity)
Details: 10 µM; 6 h
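Note: Hoechst-stained nuclei counted by automated confocal imaging of four fields per well in 384-well plates, with the robust Z-score based on the per-plate DMSO median and robust SD.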

Going from `OC[C@H]1O[C@@H](O[C@@H]2[C@@H](CO)OC(O)(CO)[C@H]2O)[C@H](O)[C@@H](O)[C@H]1O` (mixture of isomers) [Lactulose] to `CCCCC[C@H](O)CC[C@H]1[C@H](O)CC(=O)[C@@H]1CCCCCCC(=O)O` [13,14-Dihydro-PGE1], the “nuclear count per well” value falls from 0.314 to -0.562.

First: Nc1ccc(S(=O)(=O)c2ccc(N)cc2)cc1 [Dapsone]
Second: CN(C)CCC[C@@]1(c2ccc(F)cc2)OCc2cc(C#N)ccc21 [Escitalopram]
The “nuclear count per well” value of the first is higher: 1.25 for the first, 0.345 for the second.

Compared with `Cc1nc2n(c(=O)c1CCN1CCC(c3noc4cc(F)ccc34)CC1)CCCC2O` (configuration not stated) [Paliperidone], `O=C(O)c1cn(C2CC2)c2cc(N3CCNCC3)c(F)cc2c1=O` [Ciprofloxacin] is lower in “nuclear count per well” value: 0.57 for the first, -0.537 for the second.

Compared with `CSc1ccc2c(c1)N(CCC1CCCCN1C)c1ccccc1S2` (configuration not stated), `CNCc1ccc(C)c(NC(=O)c2ccc(Nc3nc(-c4ccccc4)c4ccccc4n3)cc2)c1` is higher in “nuclear count per well” value: -0.0606 for the first, 0.283 for the second.

Compared with `Cl.O=C([O-])c1ccc(-c2c3nc(c(-c4ccc(C(=O)O)cc4)c4nc(c(-c5ccc(C(=O)O)cc5)c5ccc([nH]5)c(-c5ccc(C(=O)[O-])cc5)c5ccc2[n-]5)C=C4)C=C3)cc1.[Mn+3]` [MnTBAP chloride], `COc1ccc(-n2c(SCCCN3C(=O)c4cccc5cccc(c45)C3=O)nnc2-c2ccncc2)cc1` is lower in “nuclear count per well” value: 0.88 for the first, 0.424 for the second.

Going from `COc1ccc2[nH]c([S@@+]([O-])Cc3ncc(C)c(OC)c3C)nc2c1` [Esomeprazole Potassium] to `O=C(O[C@@H]1C[C@@H]2C[C@H]3C[C@H](C1)N2CC3=O)c1c[nH]c2ccccc12` [Dolasetron], the “nuclear count per well” value falls from 0.823 to -0.163.
